{
  "source": "patent US20180258417",
  "about": "“RAPID CHARACTERIZATION OF CAS ENDONUCLEASE SYSTEMS, PAM SEQUENCES AND GUIDE RNA ELEMENTS” (PIONEER HI-BRED INTERNATIONAL, INC., published 2018)",
  "binders": {"B1": {"name": "Blat sgRNA direct ; T1 + GTCCCGCA PAM (ssRNA ; dsDNA)", "RNA": "GGGCGCUAAAGAGGAAGAGGACAGCUAUAGUUCCUUACUGAAAGGUAAGUUGCUAUAGUAAGGGCAACAGACCCGAGGCGUUGGGGAUCGCCUAGCCCGUUUUUACGGGCUCUCCCCAUAUUCAAAAUAAUGACAGACGAGCACCUUGGAGCAUUUAUUUCCGAGGUGCUUUUUUUU", "DNA 1": "CGCTAAAGAGGAAGAGGACAGTCCCGCA", "DNA 2": "TGCGGGACTGTCCTCTTCCTCTTTAGCG", "modifications": "[NONE]"}, "B2": {"name": "Blat sgRNA direct ; T1 + GTCCCGAC PAM (ssRNA ; dsDNA)", "RNA": "B1 RNA", "DNA 1": "CGCTAAAGAGGAAGAGGACAGTCCCGAC", "DNA 2": "GTCGGGACTGTCCTCTTCCTCTTTAGCG"}},
  "key": {"Blat Cas9 [1]": {"biological_target": "T1, Blat Cas9 (Brevibacillus laterosporus SSP360D4)", "T1 chain": "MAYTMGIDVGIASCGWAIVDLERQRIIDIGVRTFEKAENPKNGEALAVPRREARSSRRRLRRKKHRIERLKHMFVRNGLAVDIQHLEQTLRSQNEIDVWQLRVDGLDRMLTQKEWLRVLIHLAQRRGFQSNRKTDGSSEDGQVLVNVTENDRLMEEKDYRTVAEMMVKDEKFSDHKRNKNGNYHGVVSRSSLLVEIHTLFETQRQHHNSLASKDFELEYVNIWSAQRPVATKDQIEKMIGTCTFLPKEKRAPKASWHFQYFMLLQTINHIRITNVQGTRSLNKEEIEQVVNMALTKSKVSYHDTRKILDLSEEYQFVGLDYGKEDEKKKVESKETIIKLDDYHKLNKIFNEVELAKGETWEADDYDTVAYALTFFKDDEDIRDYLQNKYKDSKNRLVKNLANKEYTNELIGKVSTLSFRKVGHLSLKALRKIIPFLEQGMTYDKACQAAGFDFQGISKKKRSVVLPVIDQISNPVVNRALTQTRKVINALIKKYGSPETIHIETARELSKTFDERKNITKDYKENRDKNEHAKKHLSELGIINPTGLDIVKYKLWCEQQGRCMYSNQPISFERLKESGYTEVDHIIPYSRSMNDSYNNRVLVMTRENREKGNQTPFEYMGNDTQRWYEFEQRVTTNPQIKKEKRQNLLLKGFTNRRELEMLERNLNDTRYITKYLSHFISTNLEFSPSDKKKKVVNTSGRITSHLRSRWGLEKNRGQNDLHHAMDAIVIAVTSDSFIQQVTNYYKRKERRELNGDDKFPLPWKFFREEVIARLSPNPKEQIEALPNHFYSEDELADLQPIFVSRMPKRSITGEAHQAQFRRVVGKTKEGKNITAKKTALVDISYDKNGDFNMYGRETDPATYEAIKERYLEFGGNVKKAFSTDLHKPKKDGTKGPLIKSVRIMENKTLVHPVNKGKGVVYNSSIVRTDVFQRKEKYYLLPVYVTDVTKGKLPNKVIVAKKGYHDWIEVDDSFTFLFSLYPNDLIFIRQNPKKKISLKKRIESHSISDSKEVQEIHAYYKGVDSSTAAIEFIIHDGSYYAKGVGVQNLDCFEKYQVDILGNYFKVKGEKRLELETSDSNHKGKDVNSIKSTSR", "assay": "cleavage_in_vitro; PAM position 7 A to C; 10 mM MgCl2, 15 C", "conditions": "tags: C-terminal His (pBAD24-CHis)", "description": "(§1) To validate the PAM specificity for Blat Cas9, plasmids were engineered to contain mutations ([…] (reference), […], […], […], […], […] with mutations shown in bold and underlined, FIG. 39) in the most conserved residues of the PAM immediately downstream of a 20 base pair region matching the variable targeting domain T1 (SEQ ID NO: 141). In vitro cleavage reactions with the various PAM sequences were initiated by mixing supercoiled plasmid DNA with pre-assembled Blat Cas9-sgRNA complex (1:1 v/v ratio) at 15° C. The final reaction mixture contained 3 nM plasmid, 50 nM Cas9, 10 mMTris-HCl (pH 7.5 at 37° C.), 100 mM NaCl, 1 mM DTT and 10 mM MgCl2 in a 100 μI reaction volume. Aliquots were removed at timed intervals and quenched with phenol/chloroform. The aqueous phase was mixed with 3× loading dye solution (0.01% (w/v) bromophenol blue and 75 mM EDTA in 50% (v/v) glycerol) and reaction products analyzed by agarose gel electrophoresis. The amount of supercoiled (SC) form was evaluated by densitometric analysis of ethidium bromide stained gels using the software ImageJ. Values of reaction rate constants were obtained as described by Szczelkun, et al., (2014) Proc. Natl. Acad. Sci. USA 111:9798-9803). Replacement of the C nucleotide at the 5th position abolished plasmid DNA cleavage confirming its key role in Blat Cas9 PAM recognition (FIG. 39)."}, "Blat Cas9 [2]": {"biological_target": "T1, Blat Cas9", "assay": "cleavage_in_vitro; PAM position 8 A to C; 10 mM MgCl2, 15 C", "conditions": "tags: C-terminal His (pBAD24-CHis)", "description": "as §1"}},
  "data": [
    {"binder": "B1", "values": [
      {"measurement": "cleavage rate decrease vs reference PAM", "setting": "Blat Cas9 [1]", "result": 43, "unit": "fold decrease in rate"}
    ]},
    {"binder": "B2", "values": [
      {"measurement": "binding signal", "setting": "Blat Cas9 [2]", "result": 12, "unit": "fold decrease in rate"}
    ]}
  ]
}
